Only some compounds are listed: those with a hit (about 1.3% of all), similar ones and a draw of the others.
Giardia FBPA inh: blocks Giardia fructose-bisphosphate aldolase activity. purified Giardia FBPA. 290,000 compounds, 0.71% hits. Potency, µM (doses to about 59.6 µM), usual class: inhibitors; also: nearly all actives have a fitted effect of over 55% in size
Target sequence (A8B2U2 whole entry, looked up): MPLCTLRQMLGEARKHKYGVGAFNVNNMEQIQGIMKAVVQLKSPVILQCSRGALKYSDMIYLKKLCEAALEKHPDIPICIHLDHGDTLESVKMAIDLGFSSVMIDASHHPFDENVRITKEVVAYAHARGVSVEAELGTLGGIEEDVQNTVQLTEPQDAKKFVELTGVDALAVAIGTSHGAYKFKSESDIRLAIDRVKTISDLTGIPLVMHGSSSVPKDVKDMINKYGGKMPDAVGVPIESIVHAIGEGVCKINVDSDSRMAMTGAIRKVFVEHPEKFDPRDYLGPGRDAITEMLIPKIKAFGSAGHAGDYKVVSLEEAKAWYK
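40 nM FBPA preincubated 10 min at RT with compound (up to 57.5 uM final), then substrate plus GAPDH/TPI/NAD/arsenate coupling and diaphorase/resazurin added. Fluorescence read after 20 min at RT, 525/598 nm.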
AMA1-RON2 inh: AMA1-RON2 (P. falciparum) interaction inhibition; AlphaScreen AMA1-biotinylated RON2 peptide binding; Potency, µM (series often up to 58.2 µM), actives largely listed as inhibitors; 360,000 compounds, 0.2% hits; AID 720542; also: nearly all actives have a fitted effect of over 45% in size
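AMA1 (3D7) with his tag at 25 nM final met compounds first, then biotinylated RON2 peptide at 25 nM; detection used donor plus acceptor beads, 10 µg/mL apiece, read by AlphaScreen after 30 min at room temperature.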
LmPK inhibitor: blocks Leishmania mexicana pyruvate kinase activity | Q27686 | purified LmPK, Kinase-Glo ATP luminescence, 1 h | Potency, µM (highest dose often 57.5 µM), most hits filed as inhibitors | 290,000 compounds, 0.37% hits | AID 1721
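Purified LmPK (0.1 nM) converted ADP (0.1 mM) to ATP with PEP (0.5 mM) in imidazole buffer pH 7.2 with KCl and MgCl2, 1 h at room temperature. ATP was read by Kinase-Glo luminescence; data normalized to uninhibited and no-enzyme controls.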
AmpC no deterg: blocks E. coli AmpC beta-lactamase in detergent-free assay; Potency, µM (highest dose often 57.1 µM), actives largely listed as inhibitors; 330,000 compounds, 0.52% hits; AmpC nitrocefin hydrolysis, absorbance 480 nm, 0.0001% Triton; also: nearly all actives have a fitted effect of over 20% in size
Target sequence (P00811 whole entry, looked up): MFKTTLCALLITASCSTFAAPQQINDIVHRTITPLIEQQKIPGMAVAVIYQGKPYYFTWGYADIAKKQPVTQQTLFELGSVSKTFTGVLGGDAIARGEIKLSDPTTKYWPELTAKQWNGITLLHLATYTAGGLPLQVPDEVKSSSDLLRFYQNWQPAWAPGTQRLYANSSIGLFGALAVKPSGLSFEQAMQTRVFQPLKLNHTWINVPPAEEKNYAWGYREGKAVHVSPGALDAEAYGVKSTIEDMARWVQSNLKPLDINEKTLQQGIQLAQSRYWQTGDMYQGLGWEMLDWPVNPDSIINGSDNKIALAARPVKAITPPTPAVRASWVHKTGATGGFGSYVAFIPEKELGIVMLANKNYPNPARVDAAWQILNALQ
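AmpC (5.3 nM in the dispensed reagent) in 20 mM phosphate pH 7.0 with 0.01% (detergent screen) or 0.0001% Triton X-100 was preincubated with compounds for 15 min at room temperature. Nitrocefin was then added from an 800 uM solution, and hydrolysis was followed at 480 nm.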
AmpC inh detg: inhibitors of E. coli AmpC beta-lactamase with detergent. Potency, µM (top dose mostly 114 µM), most hits filed as inhibitors. 370,000 compounds, 0.041% hits. AmpC hydrolysis of nitrocefin, absorbance 480 nm, 0.01% Triton; also: nearly all actives have a fitted effect of over 25% in size
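AmpC (5.3 nM in the dispensed reagent) in 20 mM phosphate pH 7.0 with 0.01% (detergent screen) or 0.0001% Triton X-100 was preincubated with compounds for 15 min at room temperature. Nitrocefin was then added from an 800 uM solution, and hydrolysis was followed at 480 nm.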
A number is an active result; 0 = inactive; ? = inconclusive; - = no result shown; [ ] = remark or other dose. Calls follow the shape of the dose curve; as a rule, active = well fitted curve in the direction sought with a large enough effect; inconclusive = small, poorly fitted or top-dose-only effect, or another doubt; inactive = no such curve, though single readings can be large; an effect the other way counts as inactive or inconclusive.

SMILES	Giardia FBPA inh	AMA1-RON2 inh	LmPK inhibitor	AmpC no deterg	AmpC inh detg
CC1CCCC(C)N1/N=C/C=C/c1ccccc1[N+](=O)[O-] (configuration not stated)	0	16µM	0	0[11.4 µM]	0
Cc1ccc(OCCN2CCN(C)CC2)c([N+](=O)[O-])c1	0	25.1µM	0	0	?
COc1ccc(NC(=O)C2CCCN(S(=O)(=O)c3ccc(F)cc3)C2)cc1 (configuration not stated)	-	-	-	-	0
CCN(CC)CCC(c1ccc(N(C)C)cc1)c1c(OC)cc(OC)c2c(-c3ccccc3)cc(=O)oc12 (configuration not stated)	0	17.8µM	0	0	0
O=C(NCCc1csc(-c2cccnc2)n1)c1cccc2ccccc12	0	0	0	0	?
Cc1ccccc1C(=O)Oc1ccccc1C(=O)N1CCOCC1	0	0	0	0	?
Cn1ccc2c(-c3cccc4ccccc34)cc3c(c21)C1CCC3C1 (configuration not stated)	-	0	-	-	-
CC(=O)N(Cc1ccccc1)c1c(N)nc(N)[nH]c1=O	-	0	-	-	-
Cc1csc(N=Nc2ccc(N(C)C)cc2)[n+]1[O-]	-	14µM	-	-	-
Cc1cc(C(=O)Nc2cccc3ccccc23)oc1C	-	0	-	-	-
CC(C#N)Sc1ccc(S(=O)(=O)N(C)C2CCCCC2)cn1 (configuration not stated)	-	0	-	0	0
O=C(O)CN1C(=O)/C(=C/c2ccc(SCc3ccccc3)o2)SC1=S	20µM	0	0	0	0
COc1ccc(C2CC(=O)N3CN(c4ccc(C)c(Cl)c4)CSC3=C2C#N)cc1OC (configuration not stated)	5µM	0	0	0	0
S=c1[nH]nc(-c2ccc3ncccc3c2)n1-c1ccc2c(c1)OCCO2	0	0	7.1µM	0	0
Cc1cc(O)cc(=O)n1Cc1ccccc1	-	0	-	-	-
CC1OC(Oc2c(-c3cc(O)c(O)c(O)c3)oc3cc(O)cc(O)c3c2=O)C(O)C(O)C1O (configuration not stated)	9.98µM	0	0	0	0
COc1ccccc1-c1ccc2ncnc(N3CCN(C)CC3)c2c1	0	-	-	-	-
S=c1[nH]nc(Cc2cccs2)n1-c1cccc2ccccc12	0	0	7.9µM	0	0
COc1ccc(N2CSC3=C(C#N)C(c4cc(OC)c(OC)cc4OC)CC(=O)N3C2)c(OC)c1 (configuration not stated)	1.99µM	0	0	0	0
Cc1ccc(S(=O)(=O)NC(=O)C2(C)CCN2C(=O)Cc2ccc(C(C)(C)C)cc2)cc1 (configuration not stated)	-	0	-	-	-
CN(CC(=O)Nc1ccc(N2CCOCC2)cc1)C(=O)CCc1cc(C(C)(C)C)c(O)c(C(C)(C)C)c1	-	?	-	0	0
Cc1ccc(N2CCN(c3c(CN4CCCC4)c(=O)oc4ccccc34)CC2)c(C)c1	-	-	-	-	0
CCC(C)S(=O)(=O)c1oc(-c2ccc(F)cc2)nc1S(=O)(=O)c1ccc(F)cc1 (configuration not stated)	-	-	-	-	0
Cc1nc(Cl)sc1C(=O)Nc1ccc(F)cc1	-	0	-	-	-
Cc1cc(C)cc(OCC(=O)Nc2ccc3c(c2)OCO3)c1	0	10µM	0	0	0
SMILES	Giardia FBPA inh	AMA1-RON2 inh	LmPK inhibitor	AmpC no deterg	AmpC inh detg
N=C1/C(=C/c2ccc(-c3cccc(C(=O)O)c3)o2)C(=O)N=C2SC=C(c3ccccc3)N12	?	?	0	0	50µM
CS(=O)(=O)Nc1cccc(-c2cncnc2NCc2cccnc2)c1	0	-	-	-	-
Cc1oc(C)c2c(=O)ccc3c(c12)OC(N)=C(C#N)C3c1ccc(F)cc1 (configuration not stated)	5.6µM	0	0	0	0
Cc1nc(S/C(=C\c2ccc(-c3ccc(C(=O)O)c(Cl)c3)o2)C(=O)O)n[nH]1	0	18µM	0	0	0
O=[N+]([O-])c1cccc(S(=O)(=O)NCCOc2cccc3cccnc23)c1	-	0	0	0	0
Cc1ccc(C(=O)c2oc3ccccc3c2NC(=O)COc2ccccc2Cl)cc1	-	-	-	-	0
COc1ccc(NC(=S)NCCN2CCC(C)CC2)cc1Cl	14µM	0	0	0[2.29 µM]	0
Cc1c(N=C2C=CC(=O)c3ccccc32)c(=O)n(-c2ccccc2)n1C	18µM	0	?	0	0
O=C(O)CN1C(=O)/C(=C\c2ccc(OC(=O)c3ccco3)cc2)SC1=S	?	0	0	0	0
CC(C)c1ccc2oc3nc(N)c(C(=O)O)cc3c(=O)c2c1	?	-	7.08µM	0	0
COc1cc(/C=C(\CCC(=O)O)c2nc3ccccc3s2)ccc1OCC(=O)Nc1c(Cl)cccc1Cl	-	0	-	0	-
CN(C)C(=O)n1nnnc1Cc1ccc(-c2ccccc2)cc1	0	-	-	-	-
Cc1ccc(Cl)c(NC(=O)COC(=O)c2ccccc2C(=O)c2ccc(Cl)c([N+](=O)[O-])c2)c1Cl	0	0	0	20µM	0
CC(NS(=O)(=O)c1ccc(Br)cc1)C(c1cccs1)N1CCN(C)CC1 (configuration not stated)	0	0	0	44.7µM	?
COc1ccccc1-n1c(Cc2cccs2)n[nH]c1=S	0	0	0	0	0
CN1CCN(c2ccc(NC(=O)COc3cccc4ccccc34)cc2)CC1	0	0	0	0	0
CC(C)Cc1ccc(C(C)C(=O)Nc2ccccc2O)cc1 (configuration not stated)	0	0	0	4µM	0
CCCn1c(=O)c2ccccc2n2c(=S)[nH]nc12	?	0	0	0	0
Cc1nc(NC(=O)c2ccco2)sc1C(=O)O	0	0	25µM	0	0
Cc1cc(-c2nnc(SCC(=O)Nc3ccccc3C(F)(F)F)n2N)n[nH]1	0	0	0	0	0
Cc1ccccc1-n1c(-c2ccc3ccccc3n2)n[nH]c1=S	0	0	18µM	0	0
Cc1nc2c(=O)[nH]c(=S)[nH]c2[nH]c1=O	-	28µM	-	-	-
C[C@H](O)CNC(=O)c1[nH]cnc1C(=O)Nc1ccc(CNC(=O)OC(C)(C)C)cc1	-	0	-	-	-
COc1ccc(-c2cc(-c3n[nH]c(=S)n3-c3ccccc3OC)[nH]n2)cc1	0	0	11µM	0	?
Cc1cc(C)n(CC(=O)NNC(=O)C2CC(=O)N(Cc3ccccc3Cl)C2)n1 (configuration not stated)	-	0	0	0	0
SMILES	Giardia FBPA inh	AMA1-RON2 inh	LmPK inhibitor	AmpC no deterg	AmpC inh detg
CN(C1=C(NC(=O)c2ccc(Cl)cc2)C(=O)c2ccccc2C1=O)c1ccccc1	?	10µM	0	0	0
O=C(C(=O)N1CCN(C/C=C/c2ccccc2)CC1)c1ccccc1	-	0	-	-	-
COc1cc(/C=N/Nc2cccc(C)c2)ccc1OC(=O)c1cccs1	0	0	0	0	0
Cc1ccccc1-c1cccc([C@@H]2C[C@H]3[C@H](CON3C)CN2Cc2cc(Cl)cc(Cl)c2)c1	-	0	-	-	-
COc1cc(OC)c(C2CC(=O)N3CN(c4ccc(C)cc4)CSC3=C2C#N)cc1OC (configuration not stated)	?	0	0	0	?
COc1cc(CN2C[C@@H](CO)O[C@@H](n3cnc4c(N(C)C(C)C)ncnc43)C2)cc(OC)c1OC	-	0	-	-	-
COc1ccc(C(=O)Nc2nc(-c3cccs3)cs2)cc1	0	0	0	-	0
C/C(=N/OC(=O)c1c(F)cccc1F)c1nccs1	0	0	13µM	0	0

High-throughput results from PubChem BioAssay.
